Screens as filed in PubChem.
Compounds with a hit are over-represented: about 2.3% of the library has one in this group of screens.
GLD-1 RNA inh – GLD-1-TGE RNA interaction inhibition (C. elegans). purified GLD-1 + fluorescein TGE RNA, fluorescence polarization. AID 2280. inhibition, % at 5.96 µM. 0.44% of 320,000 active. Q17339;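 active = percent inhibition above a per-plate cutoff, the plate mean of test compounds plus 3 SD, cut at about 30% in these data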;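 note: 0% = DMSO wells with GLD-1 and probe and 100% = wells lacking GLD-1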
Mcl1 Noxa PPI – Mcl-1/Noxa interaction inhibition | Q07820 | TR-FRET Mcl-1/Noxa peptide binding, 2 h | inhibition, % at 21.7 µM | 1.5% of 220,000 active | AID 1022;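 active = compounds that cut the protein-peptide binding signal by more than 50% relative to plate controls in a single-dose test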;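 note: His-tagged Mcl-1 with rhodamine Noxa BH3 peptide and terbium anti-His antibody; 0% = Mcl-1 plus Noxa peptide wells and 100% = peptide-only wells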
Target sequence (Q07820 whole entry, looked up): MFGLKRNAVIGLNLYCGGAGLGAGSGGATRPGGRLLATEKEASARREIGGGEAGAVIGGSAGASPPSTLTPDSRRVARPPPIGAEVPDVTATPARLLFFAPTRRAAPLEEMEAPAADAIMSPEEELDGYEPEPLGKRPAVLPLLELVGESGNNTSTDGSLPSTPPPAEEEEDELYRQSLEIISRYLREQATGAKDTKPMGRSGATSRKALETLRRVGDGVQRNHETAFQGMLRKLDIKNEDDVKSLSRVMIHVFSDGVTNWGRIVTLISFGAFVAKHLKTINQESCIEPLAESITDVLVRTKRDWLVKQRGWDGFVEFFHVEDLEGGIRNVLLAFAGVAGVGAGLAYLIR
Bcl-xL primary – Bcl-xL (human) inhibition; Q07817; GST-Bcl-xL / FITC-Bim BH3 peptide fluorescence polarization; inhibition, % at 10.9 µM; 0.7% of 320,000 active;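 active = inhibition above the mean of all tested compounds plus 3 SD, cutoff set per campaign, cut at about 30% in these data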;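 note: 0% = DMSO wells and 100% = unlabeled Bim-BH3 peptide competitor; inhibitors lower millipolarization by displacing the labeled peptide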
Mcl-1 Bim block – disrupts Bim peptide binding to human Mcl-1; Q07820; Bead-based flow cytometry, Bim peptide-Mcl-1 binding; inhibition, % at 10 µM; 0.1% of 190,000 active; AID 1009; in the data active = inhibition above about 40%;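 note: 0% = no compound tracer wells and 100% = peptide blocker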
Mcl1 Bid PPI – Mcl-1/Bid interaction inhibition; TR-FRET Mcl-1/Bid-Dy647 peptide binding, 1536-well; inhibition, % at 21.7 µM; 0.97% of 220,000 active;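 active = compounds that cut the binding signal by more than half at the single screening dose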;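 note: His-tagged Mcl-1 with europium anti-His antibody binding Bid BH3 peptide; 0% = Mcl-1 plus peptide wells and 100% = peptide-only wells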
MCL1 BIM primary – inhibitors of human MCL1 binding to BIM-BH3 peptide | GST-MCL1 / FITC-Bim-BH3 fluorescence polarization | inhibition, % at 10.9 µM | 0.68% of 320,000 active | AID 2057;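 active = inhibition above the mean inhibition of all tested compounds plus 3 SD, set per campaign, cut at about 40% in these data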;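 note: 0% = DMSO wells and 100% = unlabeled Bim-BH3 peptide control; higher means more loss of mP so more displacement of Bim peptide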
Bcl-xL conf – counter-screen for MCL1 inhibitors: confirmation of human Bcl-xL inhibitors; inhibition, % at 10.9 µM; 54% of 1,700 active; shares compounds with MCL1 BIM primary; GST-Bcl-xL / FITC-Bim BH3 peptide FP binding;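 active = inhibition above a cutoff equal to the mean inhibition of all tested compounds plus 3 SD, cut at about 30% in these data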;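 note: 0% = DMSO wells and 100% = unlabeled Bim BH3 control peptide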
MCL1 BIM confirm – confirmation of human MCL1 and BIM-BH3 interaction inhibitors; shares compounds with MCL1 BIM primary; AID 2168; 61% of 1,700 active; GST-MCL1 / FITC-Bim-BH3 fluorescence polarization; inhibition, % at 10.9 µM;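 active = inhibition above the average of all tested compounds plus 3 SD, cut at about 40% in these data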;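 note: 0% = DMSO wells and 100% = unlabeled Bim-BH3 control peptide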
Active calls of the source: *; / = no result given; + = active, no number.

SMILES | GLD-1 RNA inh | Mcl1 Noxa PPI | Bcl-xL primary | Mcl-1 Bim block | Mcl1 Bid PPI | MCL1 BIM primary | Bcl-xL conf | MCL1 BIM confirm
Cc1ccc(C)c(OCC(=O)NCC(c2ccco2)N2CCCCC2)c1 (stereo unspecified) | -1 | / | 1 | / | / | -4 | / | /
Cc1ccc(-c2c3c([nH]c(=S)c2C#N)CCCC3)o1 | 1 | 74* | 27 | 2 | -26 | 43* | 25 | 20
C=CCc1cccc(/C=N/NC(=O)CNc2cccc3ccccc23)c1O | 9 | 38 | 1 | 1 | -16 | 47* | 11 | 54*
Cc1cc(SCC(=O)N/N=C/c2ccc(O)c(O)c2)nc2ccccc12 | 3 | / | 16 | / | / | 49* | 47* | 74*
O=C(CSc1nc2ccccc2s1)Nc1cc(S(=O)(=O)N2CCOCC2)ccc1O | 3 | 105* | 16 | 13 | 32 | 43* | 23 | 49*
COc1ccc(-n2c(C)ccc2-c2ccccc2)cn1 | 89* | / | 107* | / | / | 128* | 89* | 108*
COC(=O)CCC(=O)OC1(C)C(=O)C=C2C=C(C3CC3)OC=C2C1=O (stereo unspecified) | 67* | / | 54* | / | / | 55* | 48* | 70*
O/N=C/c1cn(-c2ccccc2)nn1 | 10 | -8 | 0 | 0 | -3 | 4 | / | /
CC(C(=O)Nc1ccc([N+](=O)[O-])cc1Cl)N1CCN(S(=O)(=O)c2cccs2)CC1 (stereo unspecified) | 1 | / | -5 | / | / | -8 | / | /
O=C(NC(=S)N1CCCCCC1)c1ccc(Cl)cc1Cl | -7 | -4 | 2 | -5 | -2 | 43* | 11 | 6
C=CCN(Cc1ccc(Cl)s1)C(=O)c1cc(S(=O)(=O)N2CCOCC2)ccc1F | 3 | / | 8 | / | / | 1 | / | /
CCOC(=O)C1=C(C)OC(N)=C(C#N)C1c1ccccc1 (stereo unspecified) | 0 | 0 | 8 | 1 | -30 | 6 | / | /
CC(C)(C)OC(=O)NCCCCC1=CC2=CC(=O)C(C)(OC(=O)c3ccco3)C(=O)C2=CO1 (stereo unspecified) | 49* | / | 29 | / | / | 61* | 23 | 32
COc1cc(NCCCCCCCN)c2ncccc2c1 | -7 | 32 | 4 | 22 | -23 | 1 | / | /
COc1ccc(Cc2nnc(SCC(=O)Nc3ccccc3C)n(N)c2=O)cc1 | -1 | / | -1 | / | / | 7 | / | /
COc1ccc(OCC(=O)OCC(=O)c2ccc(OC)c(F)c2)cc1 | -5 | / | -6 | / | / | -4 | / | /
COc1ccc(C(=O)N2CCn3c(C)ccc3C2C)cc1 (stereo unspecified) | 14 | -1 | 47* | -2 | -88 | 49* | 12 | 11
O=C(OCCc1ccccc1)c1cc(O)c(O)c(O)c1 | -5 | / | 19 | / | / | 54* | 41* | 75*
O=C(Cn1nc2ccccc2n1)N/N=C/c1cc(Cl)cc([N+](=O)[O-])c1O | / | 38 | / | 3 | -39 | / | / | /
COc1ccc(OC(=O)CCN2C(=O)C3C4C=CC(C4)C3C2=O)cc1 (stereo unspecified) | 6 | 5 | 4 | -4 | -45 | 9 | / | /
O=C(N/N=C/c1ccc(F)cc1)c1c(O)c2ccccc2[nH]c1=O | 3 | 33 | 1 | -2 | -25 | 4 | / | /
CC(=O)C(Cc1ccccc1)NC(=O)COC(=O)c1ccc(-n2cnnn2)cc1 (stereo unspecified) | -2 | / | / | / | / | / | / | /
COCCCn1c(=O)/c(=C\c2ccccc2OC(F)F)s/c1=C(/C#N)C(=O)N1CCOCC1 | 4 | 11 | 1 | 0 | -28 | + | 0 | -1
COc1ccc(-c2cc(=O)oc3c(O)c(O)ccc23)cc1 | 2 | / | 10 | / | / | 68* | 72* | 93*
CCOC(=O)c1c(C)oc2c1c(C=NCc1ccccn1)c(O)c1ccccc12 | / | 1 | / | 0 | -28 | / | / | /
Cc1ccc(-c2nnc(SCC(=O)N/N=C/c3ccccc3C(=O)O)n2-c2ccccc2)cc1 | -1 | -1 | 1 | 0 | 4 | -4 | / | /
